# The campaign covered roughly 3,600 compounds. About 900 (25%) were called active. How the calls were made is not given here. Only a sample is shown. A call without a number means that no potency is given here. Potency and affinity values are given separately.
# Molecular target: Protein Tat (Human immunodeficiency virus type 1 group M subtype B (isolate HXB2)) (UniProt P04608)
# Assay: inhibitors of Tat binding to TAR RNA, dose response, counter-screen for Vif-APOBEC3G degradation inhibitor project, biochemical, fluorescence polarization, FAM-labeled TAR RNA (AID 1117361)
# Details: outcome: dose series up to 100 µM unless noted; series mostly up to 100 µM
row,SMILES,outcome
1,CCOC(=O)c1c(C)[nH]c(C(=O)COC(=O)CN2C(=O)C3CCCCC3C2=O)c1C (stereo not given),inactive
2,COc1ccc(C(=O)OCC(=O)c2c(N)n(C)c(=O)n(C)c2=O)cc1OC,inactive
3,COc1ccc(CC(=O)Oc2ccc(F)c(F)c2)cc1S(=O)(=O)N1CCOCC1,inactive
4,CC1(C)CCN(Cc2ccccc2)C1CC#N (stereo not given),inactive
5,COC(=O)c1cnn2c(C)c(Cc3cccc(F)c3)c(C)nc12,inactive
6,COC(=O)C1CCN(C(=O)NC(C)(C)C)CC1,inactive
7,COc1cc2oc3ccccc3c2cc1N(CC(=O)N(C)C)S(=O)(=O)c1ccccc1,inactive
8,CCOc1cc(C2NC(=O)NC(C)=C2C(=O)NCc2ccccc2)c(Cl)cc1O (stereo not given),inactive
9,O=C1c2ccccc2C(=O)N1CCC(c1ccc(F)cc1)c1ccco1 (stereo not given),inactive
10,c1ccc(Cn2nnnc2-c2ccco2)cc1,inactive
11,Cn1c(N)c(C(=O)CCl)c(=O)n(Cc2ccccc2)c1=O,inactive
12,O=C(O)c1ccc(S(=O)(=O)c2ccc3c(c2)C(=O)N(Cc2ccco2)C3=O)cc1,inactive
13,CC1CCCCN1C(=O)c1ccc(S(=O)(=O)N2CCCCC2C)cc1 (stereo not given),inactive
14,COCCn1c(COc2cccc(OC)c2)nnc1SCC(=O)N1CCOCC1,inactive
15,NC(=O)C[C@@H]1N[C@]2(C(=O)Nc3ccccc32)[C@@H]2C(=O)N(c3cc(C(F)(F)F)ccc3Cl)C(=O)[C@H]12,inactive
16,CCn1c(C(=O)OC)cc2c1ccn2-c1ccc(F)cc1,inactive
17,Cc1cccc(N(C(=O)c2ccc(Cl)cc2)C2CS(=O)(=O)CC2OC(=O)c2ccc(Cl)cc2)c1 (stereo not given),inactive
18,O=C(CSc1nncs1)NC(=O)NCc1ccccc1,inactive
19,COc1ccccc1C(=O)C1CCCN(Cc2ccc3c(c2)OCCO3)C1 (stereo not given),inactive
20,COC(=O)c1c(C)[nH]c(C(=O)CSc2ccc(Cl)cc2)c1C,inactive
21,Cn1nccc1NC(=O)Nc1ccc(Cl)cc1,inactive
22,CC(C)(C)c1ccc(NC(=O)N2CCN(c3ccc([N+](=O)[O-])cn3)CC2)cc1,inactive
23,Cn1nc(C(=O)OCC(=O)N2CCc3ccccc32)c2ccccc2c1=O,inactive
24,Cc1ccc(C2(C(F)(F)F)NC(=O)N3CCN=C3S2)cc1 (stereo not given),inactive

row,SMILES,outcome
1,Cc1nc(N2CCN(Cc3ccccc3)CC2)nc2c1C(=O)CCC2,inactive
2,CCc1cccc(NC(=O)CCS(=O)(=O)c2ccc(Br)cc2)c1,inactive
3,O=C(CCS(=O)(=O)c1ccc(Br)cc1)NCCc1ccccc1,inactive
4,CCOc1ccc(NC(=O)CCS(=O)(=O)c2ccc(Br)cc2)cc1,inactive
5,COc1ccc(Cl)cc1NC(=O)CCS(=O)(=O)c1ccc(Br)cc1,inactive
6,NS(=O)(=O)c1ccc(CCNC(=O)CCS(=O)(=O)c2ccc(Br)cc2)cc1,inactive
7,CCOc1ccccc1NC(=O)CCS(=O)(=O)c1ccc(Br)cc1,inactive
8,Cc1ccccc1OCCC(=O)Nc1ccccc1C(=O)NC1CC1,inactive
9,OC(c1ccc(Cl)cc1)C(O)c1nc2ccccc2[nH]1 (stereo not given),inactive
10,CCCCOc1ccc(C(=O)NCC(=O)NCC(=O)OCC)cc1,inactive
11,CCCCn1nc(C(=O)O)ccc1=O,inactive
12,COc1ccc(CNC(=O)c2sc3nc4c(c(C(F)(F)F)c3c2N)CCC4)cc1OC,inactive
13,CC(=O)Nc1ccc(NC(=O)C(C)OC(=O)CC23CC4CC(CC(Br)(C4)C2)C3)cc1 (stereo not given),inactive
14,CC1CCCN(CC(O)CN2CCN(CC(O)CN3CCCC(C)C3)C(C)C2)C1 (stereo not given),inactive
15,CCCc1n[nH]c2c1C(=O)C(C(=O)OC)C(C)(C)C2 (stereo not given),inactive
16,CCCC(=O)C1=C(N(C)c2ccccc2)CC(C)(C)CC1=O,inactive
17,COC(=O)C1C(O)=C(C=Nc2ccc(N)cc2)C(=O)CC1(C)C (stereo not given),inactive
18,O=C(Nc1nnc(SCc2c(Cl)cccc2Cl)s1)c1cccc([N+](=O)[O-])c1,inactive
19,CCOC(=O)N1CCC(Nc2c(-c3ccc(C)cc3)c(=O)c2=O)CC1,inactive
20,O=C(Cn1cnc2c(cnn2-c2ccc(F)cc2)c1=O)N1CCN(c2ccccc2)CC1,inactive
21,COc1cc(C2Nc3cccc4cccc(c34)N2)cc(OC)c1OC(C)=O,inactive
22,COc1cc(C)c(C2NC(=O)c3ccccc3N2)cc1C (stereo not given),inactive
23,CCOC(=O)c1sc(C)c2c(=O)n(CCc3ccccc3)nnc12,inactive
24,O=C(/C=C/Nc1ccccc1Br)c1ccccn1,inactive

row,SMILES,outcome
1,O=C(CSc1ncn[nH]1)Nc1c(Br)cc([N+](=O)[O-])cc1Br,inactive
2,O=C(CSc1ncn[nH]1)Nc1nc(-c2ccccc2)ns1,inactive
3,CCOc1cc(NC(=S)NCC(C)C)c(OCC)cc1NC(=O)c1cccs1,inactive
4,COc1ccccc1NS(=O)(=O)c1cc(C(=O)NCCN2CCOCC2)ccc1Cl,inactive
5,COc1cccc(OC)c1C(=O)Nc1cc(Cl)ccc1N1CCOCC1,inactive
6,Cc1ccc(C)c(S(=O)(=O)Nc2ccccc2C(=O)Nc2ccccc2N2CCOCC2)c1,inactive
7,CN1CCN(S(=O)(=O)Cc2ccc(Cl)cc2)CC1,inactive
8,O=C(NCc1ccccc1)/C(=C/c1ccc(OC(F)F)cc1)c1ccccc1,inactive
9,O=C(CCS(=O)(=O)c1ccc(Br)cc1)N1CCN(c2ccc(F)cc2)CC1,inactive
10,Cc1ccc(C(C)C)c(OCCCN2CC(C)OC(C)C2)c1 (stereo not given),inactive
11,COC(=O)c1ccccc1NC(=O)C(C)Oc1ccccc1 (stereo not given),inactive
12,COC(=O)c1ccccc1NC(=O)CSCC(=O)Nc1ccccc1,inactive
13,Cc1nnc(-c2cnn(C)c2N)n1Cc1ccc(Cl)cc1,inactive
14,COc1cc(/C=C2\CC/C(=C\c3cc(OC)c(O)c(OC)c3)C2=O)cc(OC)c1O,inactive
15,COc1cc(C(=O)OCCN2CCCCC2)ccc1O,inactive
16,CC12C(=O)N(c3ccccc3C(=O)O)C(=O)C1C1C=CC2C1 (stereo not given),inactive
17,Cc1nc2ccccc2c2oc(C(=O)N3CCN(C(=O)c4ccco4)CC3)cc12,inactive
18,Cc1cc(C(=O)N2CCN(CCc3ccccc3)CC2)no1,inactive
19,CC(=O)c1c(C)[nH]c(C(=O)Nc2ccc(C)c(C)c2)c1C,inactive
20,CN(C)c1ccc(/C=C/C#N)cc1,inactive
21,CCC(C(=O)Nc1cc(C(=O)O)ccc1C)c1ccccc1 (stereo not given),inactive
22,Cc1ccc(S(=O)(=O)N2CCCCC2)cc1C(=O)Nc1ccc2cn[nH]c2c1,inactive

# Reference: PubChem BioAssay AID1117361 (Southern Research Institute, 2015)
